Structures can show the parent of a compound that is named as a salt. ± gives the uncertainty stated by the source.
Each molecule was assayed on THP-1 (assay: CD86 surface expression induction over DMSO control (% over DMSO); higher = stronger dendritic cell activation). Details: exposure time: 24 h.
Procedure: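 hCLAT-like CD54 and CD86 surface expression on THP1 cells after 24 h exposure at a single concentration (highest non-cytotoxic concentration, or 100-200 µM if not cytotoxic). Flow cytometry (iQue) was run on 5,000 live cells.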

Row | Compound | CD86 surface expression induction
1 | O=C(O)c1cccnc1Nc1cccc(C(F)(F)F)c1 [Niflumic acid] (100 µM) | -3.19 ± 1.6
2 | O=c1cc(-c2ccccc2)oc2ccccc12 [Flavone] (200 µM) | 16.4 ± 4.7
3 | COC(=O)CCCCCCCC(=O)OC [Dimethyl nonanedioate] (200 µM) | -0.54 ± 1.9
4 | CC(C)C[C@H](NC(=O)[C@H](Cc1ccccc1)NC(=O)c1cnccn1)B(O)O [Bortezomib] (10 µM) | 107 ± 8.1
5 | Oc1c(Br)cc(Br)c2cccnc12 [Broxyquinoline] (100 µM) | 57.8 ± 75
6 | CN(C)c1ccc(SC#N)cc1 [4-(Dimethylamino)phenylthiocyanate] (10 µM) | -14.3 ± 7
7 | Cc1ccc(N)cc1O [5-Amino-2-methylphenol] (200 µM) | -0.96 ± 6.3
8 | COc1cc(C(C)C)c2c(c1)S(=O)(=O)N(COc1cc(=O)n3cccc(OCCN4CCCCC4)c3n1)C2=O (100 µM) | 117 ± 98
9 | Clc1nc(C(Cl)(Cl)Cl)c(Cl)c(Cl)c1Cl [2,3,4,5-Tetrachloro-6-(trichloromethyl)pyridine] (10 µM) | -11.6 ± 6.2
10 | O=c1cc(-c2ccccc2)oc2cc(O)cc(O)c12 [Chrysin] (100 µM) | 38.2 ± 51
11 | O=C(Oc1ccccc1)c1cccc(C(=O)Oc2ccccc2)c1 [Diphenyl isophthalate] (200 µM) | 1.84 ± 5.6
12 | O=C(OCc1ccccc1)c1ccc(O)cc1 [Benzylparaben] (100 µM) | 3 ± 13
13 | O=C1Nc2ccccc2C1(c1ccc(O)cc1)c1ccc(O)cc1 [Oxyphenisatin] (100 µM) | 3.8 ± 8.1
14 | CN(C)c1ccc(C(=C2C=CC(=[N+](C)C)C=C2)c2ccccc2)cc1 [Malachite green oxalate*] (10 µM) | 195 ± 53
15 | CCOc1ccc2nc(S(N)(=O)=O)sc2c1 [Ethoxzolamide] (200 µM) | -1.83 ± 4.6
16 | CCCCCCCCN [n-Octylamine] (100 µM) | -6.07 ± 0.55
17 | CCCCCOc1ccccc1/C(=C\SC)n1ccnc1 [Neticonazole] (100 µM) | 38.9 ± 22
18 | COc1cc(/C=C2\CCC/C(=C\c3ccc(O)c(OC)c3)C2=O)ccc1O [Cyclovalone] (10 µM) | -7.37 ± 5.9
19 | O=C(O)c1cn(C2CC2)c2cc(N3CCNCC3)c(F)cc2c1=O [Ciprofloxacin] (100 µM) | -5.55 ± 6.9
20 | C=C(C)C(=O)Nc1ccc(Cl)c(Cl)c1 [Chloranocryl] (100 µM) | -22.2 ± 23

Row | Compound | CD86 surface expression induction
21 | CCCCCCCCCCCCO [1-Dodecanol] (100 µM) | 21.8 ± 27
22 | CC(=O)Oc1ccc(C2(c3ccc(OC(C)=O)cc3)C(=O)Nc3ccccc32)cc1 [Oxyphenisatin acetate] (100 µM) | 6.01 ± 7.9
23 | Cc1ccc2c(c1[N+](=O)[O-])C(=O)c1ccccc1C2=O [2-Methyl-1-nitroanthraquinone] (10 µM) | 7.64 ± 3.5
24 | COc1cccc2c1C(=O)c1c(O)c3c(c(O)c1C2=O)C[C@@](O)(C(=O)CO)C[C@@H]3O[C@H]1C[C@H](N)[C@H](O[C@@H]2CCCCO2)[C@H](C)O1 [Pirarubicin*] (10 µM) | 324 ± 3.3
25 | COC(=O)Nc1nc2ccc(C(=O)C3CC3)cc2[nH]1 [Cyclobendazole] (100 µM) | 7.71 ± 16
26 | COC(=O)Nc1nc2cc(Sc3ccccc3)ccc2[nH]1 [Fenbendazole] (100 µM) | -18.1 ± 26
27 | COP(=O)(O)OP(=O)(O)OC [Dimethyl dihydrogen diphosphate] (200 µM) | -3.42 ± 3.5
28 | NC(=S)NC(N)=S [2,4-Dithiobiuret] (200 µM) | 26.6 ± 0.3
29 | Cc1c(C)n(CCN(C)C)c2ccc(C(=O)OCCN(C)C)cc12 [Amindocate] (100 µM) | 1.11 ± 2.2
30 | C=CC(=O)OCCn1c(=O)n(CCOC(=O)C=C)c(=O)n(CCOC(=O)C=C)c1=O (10 µM) | 14.2 ± 10
31 | COc1cccc2c1C(=O)c1c(O)c3c(c(O)c1C2=O)C[C@@](O)(C(=O)CO)C[C@@H]3O[C@H]1C[C@H](N)[C@H](O)[C@H](C)O1 [Doxorubicin*] (10 µM) | 218 ± 96
32 | O=[N+]([O-])c1cc(N(CCO)CCO)ccc1NCCO (200 µM) | -7.47 ± 11
33 | COc1cc(C(C)(C)C)c(O)c(C(C)(C)C)c1 [2,6-Di-tert-butyl-4-methoxyphenol] (200 µM) | 18.9 ± 43
34 | Nc1cc(-c2ccncc2)c[nH]c1=O [Amrinone] (100 µM) | -0.14 ± 4.2
35 | CCOC(=O)CCC(=O)OCC [Diethyl butanedioate] (200 µM) | -4.2 ± 3.3
36 | Nc1ccc2cc3ccccc3cc2c1 [2-Aminoanthracene] (200 µM) | -10.7 ± 9.7
37 | O=C(N/N=C/c1ccccc1O)c1ccncc1 [Salinazid] (10 µM) | 7.77 ± 2.8
38 | Nc1ccc(Nc2ccccc2)cc1 [N-Phenyl-1,4-benzenediamine] (200 µM) | 44.2 ± 39
39 | CC/C=C\C/C=C\C/C=C\CCCCCCCC(=O)OCC [Ethyl linolenate] (10 µM) | -8.18 ± 6.8
40 | CC1=C(/C=C/C(C)=C\C=C\C(C)=C\C(=O)O)C(C)(C)CCC1 [9-cis Retinoic acid] (100 µM) | 5.14 ± 16

Reference: the supplement of paper PMC10933113
